Here are results for 40 compounds from PubChem BioAssay (Tox21).

SMILES strings stand for the structures. Results filed as inconclusive are left out. Where a call stands in place of a potency, no number is given. Values without a mark were called inactive. The source made the active and inactive calls. The call rests on the fitted dose curve.

The test is described as follows: p53 small molecule agonists, cell-based qHTS assay with rat liver microsomes (AID 1963578). The conditions noted are these: HCT-116 p53RE-bla, beta-lactamase ratio, 16 h; series mostly up to 66 µM; activation: at the top concentration. The source says:
U.S. Tox21 Program National Center for Advancing Translational Sciences [NCATS] Division of Preclinical Innovation [DPI] U.S. Environmental Protection Agency [EPA] National Institutes of Environmental Health Sciences [NIEHS] National Toxicology Program [NTP] U.S. Food and Drug Administration [FDA] Tox21 Assay Overview: p53, a tumor suppressor protein, is activated following cellular insult, including DNA damage and other cellular stresses. The activation of p53 regulates cell fate by inducing DNA repair, cell cycle arrest, apoptosis, or cellular senescence. The activation of p53, therefore, is a good indicator of DNA damage and other cellular stresses. […] The activation of the reporter gene under culture conditions can be detected by fluorescence intensity. This cell line was used to screen the Tox21 10K compound library in the condition of presence of rat liver microsomes and to identify agonists that activate the p53 signaling pathway after in vitro metabolic activation (Ooka et al., Archive of Toxicology 96:1975-1987, 2022).
Tox21 Assay Protocol Summary: The p53RE-bla cells were dispensed at 4,000cells/3ul/well in 1536-well black-clear bottom plates. After the assay plates were incubated at 37 C, 5% CO2 incubator for 5 hours, 23 nL of compounds dissolved in DMSO, positive controls or DMSO only was transferred to the assay plate. Following compound addition, 3 uL of rat liver microsomes (Molecular Toxicology, Boone, NC) at final concentration of 0.5 mg/mL and 1uL of Beta-Nicotinamide adenine dinucleotide 2-phosphate (NADPH) at final concentration of 0.5 mg/mL were transferred to the assay plate. The plates were incubated at 37 C for 16 hours. 1 uL of LiveBLAzer detection mixture was added to each well and the plates were incubated at room temperature in the dark for 2 h.
Background: Quantitative high-throughput screening tests each substance at several concentrations.
As to `COC(=O)C(C)Oc1ccc(Oc2ncc(C(F)(F)F)cc2Cl)cc1` (stereo not given), the Potency result was “inactive”.

Take `CC(=O)N[C@@H](CS)C(=O)O`: the Potency result was “inactive”.

`COc1ccc(CCC(C)=O)cc1`: the Potency entry is “inactive”.

Turning to `CC(=O)c1ccccc1`, the Potency entry was “inactive”.

As to `CC(C)CC(=O)CC(C)CC(C)C` (stereo not given), the Potency entry was “inactive”.

On to `CCc1cccc(O)c1`, for which the “activation” value is -2.67%.

For `CCO[Si](CCCNC(N)=O)(OCC)OCC`, the Potency entry was “inactive”.

Regarding `CCOC(=O)CC(=O)OCC`, the Potency result was “inactive”.

In the case of `COC(=O)C1CCC(C(=O)OC)CC1` (stereo not given), the Potency result is “inactive”.

For the compound `CCOCCOCCO`, the Potency result was “inactive”.

Turning to `CN(C)CCOC(C)(c1ccccc1)c1ccccn1` (stereo not given), the Potency result was “inactive”.

On to `CC1=C(/C=C/C(C)=C/C=C/C(C)=C/C(=O)O)C(C)(C)CCC1`, for which the Potency entry was “inactive”.

Regarding `COc1ccc([C@@H]2CC(=O)c3c(O)cc(O[C@@H]4O[C@H](CO[C@@H]5O[C@@H](C)[C@H](O)[C@@H](O)[C@H]5O)[C@@H](O)[C@H](O)[C@H]4O)cc3O2)cc1OC`, the Potency result was “inactive”.

As for `CCCCCCc1ccc(O)cc1O`, the Potency entry was “inactive”.

For the compound `CC1(C)CC(N=C=O)CC(C)(CN=C=O)C1` (stereo not given), the Potency entry is “inactive”.

With `CC(O)CO` (stereo not given), the Potency result is “inactive”.

Turning to `c1ccc2c(c1)[nH]c1ccccc12`, the Potency result was “inactive”.

Turning to `COc1cc([C@H]2Oc3cc([C@H]4Oc5cc(O)cc(O)c5C(=O)[C@@H]4O)ccc3O[C@@H]2CO)ccc1O`, the Potency entry is “inactive”.

With `O=C(O)CC(C(=O)O)C(CC(=O)O)C(=O)O` (stereo not given), the “activation” value is 0.785%.

On to `O=S(=O)(O)c1ccc(O)cc1`, for which the Potency result is “inactive”.

Regarding `CCC(=O)OC/C=C/c1ccccc1`, the Potency result was “inactive”.

Take `OC[C@]1(O)OC[C@@H](O)[C@H](O)[C@@H]1O`: the Potency entry is “inactive”.

Consider `CCCCCCCCC(=O)O`, for which the “activation” value was -0.372%.

For the compound `CCCCNC(N)=O`, the Potency entry was “inactive”.

On to `CCc1cc(C(N)=S)ccn1`, for which the Potency result was “inactive”.

For `c1ccc2scnc2c1`, the Potency entry was “inactive”.

Consider `Cc1ccc([N+](=O)[O-])cc1S(=O)(=O)O`, for which the Potency result is “inactive”.

Consider `C[C@]12CC[C@@H]3c4ccc(O)cc4C[C@@H](CCCCCCCCCS(=O)CCCC(F)(F)C(F)(F)F)[C@H]3[C@@H]1CC[C@@H]2O` (stereo not given in full), for which the Potency entry is “inactive”.

For the compound `Brc1ccc(Oc2ccc(Br)cc2)cc1`, the Potency entry is “inactive”.

For the compound `Nc1ccc(S(=O)(=O)Nc2nccs2)cc1`, the Potency entry was “inactive”.

For `CCCCCC(N)=O`, the Potency entry is “inactive”.

With `CC1=C(C)S(=O)(=O)CCS1(=O)=O`, the Potency result is “inactive”.

Regarding `O=C(O)CC(O)C(=O)O` (stereo not given), the Potency entry was “inactive”.

Take `CC1=C(/C=C/C(C)=C/C=C/C(C)=C/C(=O)Nc2ccc(O)cc2)C(C)(C)CCC1`: the Potency entry is “inactive”.

As to `Cc1ncc([N+](=O)[O-])n1CCO`, the Potency entry is “inactive”.

For the compound `COC(=O)c1ccc(C)cc1`, the Potency result was “inactive”.

In the case of `CCCNC(=O)NS(=O)(=O)c1ccc(Cl)cc1`, the Potency entry is “inactive”.

On to `O=Cc1ccc(CO)o1`, for which the Potency entry was “inactive”.

In the case of `CC(O)COCC(C)O` (stereo not given), the Potency result was “inactive”.

For `CCCCCCCCCCCC(=O)OC`, the Potency entry is “inactive”.
